“And” between values parts separate entries of the source, which are not always exact repeats. Identical values can stand only once. Results filed as inconclusive are left out. A call without a number means that no potency is given here. The source made the active and inactive calls. Calls follow the shape of the full dose curve.
Potency is read from the fitted curve at half-maximal effect.

This assay is described as follows: p53 small molecule agonists, cell-based qHTS assay with rat liver microsomes: qHTS cell viability counter screen (AID 1963580). Also: nearly all actives have a fitted effect of over 45% in size. The following applies: p53RE-bla HCT-116 + rat microsomes, ATP viability, 16 h; series mostly up to 66 µM. The text has this: National Center for Advancing Translational Sciences [NCATS]
Division of Preclinical Innovation [DPI]
U.S. Environmental Protection Agency [EPA]
National Institutes of Environmental Health Sciences [NIEHS]
National Toxicology Program [NTP]
U.S. Food and Drug Administration [FDA]
p53, a tumor suppressor protein, is activated following cellular insult, including DNA damage and other cellular stresses. The activation of p53 regulates cell fate by inducing DNA repair, cell cycle arrest, apoptosis, or cellular senescence. The activation of p53, therefore, is a good indicator of DNA damage and other cellular stresses. The CellSensor p53RE-bla HCT-116 cell line contains a stably integrated beta-lactamase reporter gene under control of the p53 response elements. The activation of the reporter gene under culture conditions can be detected by fluorescence intensity. This cell line was used to screen the Tox21 10K compound library in the condition of presence of rat liver microsomes and to identify agonists that activate the p53 signaling pathway after in vitro metabolic activation (Ooka et al., Archive of Toxicology 96:1975-1987, 2022). The cytotoxicity of the Tox21 compound library against the p53 RE-bla HCT-116 cell line was tested in parallel by measuring the intra cellular ATP content in the same wells.
Tox21 Assay Protocol Summary:
The p53RE-bla cells were dispensed at 4,000cells/3ul/well in 1536-well black-clear bottom plates. After the assay plates were incubated at 37 C, 5% CO2 incubator for 5 hours, 23 nL of compounds dissolved in DMSO, positive controls or DMSO only was transferred to the assay plate. Following compound addition, 3 uL of rat liver microsomes (Molecular Toxicology, Boone, NC) at final concentration of 0.5 mg/mL and 1uL of B-Nicotinamide adenine dinucleotide 2'-phosphate (NADPH) at final concentration of 0.5 mg/mL were transferred to the assay plate. The plates were incubated at 37 C for 16 hours. 1 uL of LiveBLAzer detection mixture was added to each well and the plates were incubated at room temperature in the dark for 2 h. Fluorescence intensity at 460 and 530 nm emission and 405 nm excitation were measured by an Envision plate reader. For cell viability readout that measures cytotoxicity, 4 ul/well of CellTiter-Glo reagent was added into the assay plates using a Flying Reagent Dispenser. After 30 min incubation at room temperature, the luminescence intensity in the plates was measured using a ViewLux plate reader.
In general terms: Quantitative high-throughput screening tests each substance at several concentrations.
Take `O=C(O)CC[N+](=O)[O-]`: the Potency result was “inactive”.
Under `Nc1cccc2ccccc12` stands “inactive”; under `OCCN(CCO)CCO`, “inactive”; under `Cc1ccc([N+](=O)[O-])cc1`, “inactive”.
On to `Cc1ccc(N=C=O)cc1N=C=O`, for which the Potency entry is “inactive”.
For the compound `Cc1cccc(N)c1N`, the Potency entry was “inactive”.
Under `ClC1=C(Cl)[C@]2(Cl)[C@@H]3[C@@H](Cl)[C@H](Cl)C[C@@H]3[C@@]1(Cl)C2(Cl)Cl` stands “inactive”; under `Cc1cc(Cl)ccc1OCCCC(=O)O`, “inactive”; under `[O]=[Cr][O][Cr]=[O]`, “inactive”.
With `C=CC(Cl)CCl` (stereo not given), the Potency entry was “inactive”.
Then `OC(c1ccc(Cl)cc1)(c1cncnc1)c1ccccc1Cl` (stereo not given), with “inactive”; and `O=[N+]([O-])c1cc(Cl)c(Cl)c(Cl)c1`, with “inactive”.
Regarding `O=C(O)C(F)(F)C(F)(F)C(F)(F)C(F)(F)C(F)(F)C(F)(F)C(F)(F)F`, the Potency entry is “inactive”.
Take `Cc1ccc2c(C)cccc2c1`: the Potency entry is “inactive”.
`CC(C)(O)C#N`: the Potency result was “inactive”.
`Cl/C=C/Cl`: the Potency entry was “inactive”.
With `COc1ccccc1OC`, the Potency entry is “inactive”.
Regarding `OC(Cc1ccccc1Cl)(Cn1cncn1)C1(Cl)CC1` (stereo not given), the Potency result is “inactive”.
`CC(c1ccc(O)cc1)c1ccc(O)cc1`: the Potency result is “inactive”.
With `CN(C)c1ccc(N=O)cc1`, the Potency entry is “inactive”.
Turning to `O=[N+]([O-])/N=C1\NCCN1Cc1ccc(Cl)nc1`, the Potency result is “inactive”.
With `CC(C)Nc1nc(Cl)nc(NC(C)C)n1`, the Potency result is “inactive”.
In the case of `CCCCCCCCn1sccc1=O`, the Potency was 4.09 µM (active) and 1.35 µM (active).
As for `CCc1cccc(CC)c1N(COC)C(=O)CCl`, the Potency entry was “inactive”.
Under `CCN(CC)C(=S)S` stands “inactive”; under `O=Cc1cccc(Oc2ccccc2)c1`, “inactive”.
On to `COc1ccc2c3c1O[C@H]1[C@H](O)CC[C@H]4[C@@H](C2)N(C)CC[C@@]341`, for which the Potency entry was “inactive”.
Regarding `CCCCCCCCCCCCOS(=O)(=O)O`, the Potency result is “inactive”.
`O=C(Cl)C(Cl)Cl`: the Potency entry is “inactive”.
For `Oc1ccc(-c2ccccc2)cc1`, the Potency result is “inactive”.
Under `S=c1[nH]c2ccccc2[nH]1` stands “inactive”.
As to `CNC(=O)Oc1ccccc1OC(C)C`, the Potency entry was “inactive”.
Take `CCCCCCCCCCCCCCCC[N+](C)(C)C`: the Potency result is “inactive”.
Consider `CN(C)c1ccc(C(=O)c2ccc(N(C)C)cc2)cc1`, for which the Potency result is “inactive”.
In the case of `N#Cc1ccncc1`, the Potency result is “inactive”.
As to `COC(=O)C(Br)CBr` (stereo not given), the Potency entry is “inactive”.
Take `C[C@]12CCC(=O)C=C1CC[C@@H]1[C@@H]2CC[C@@]2(C)[C@H]1CC[C@]2(C)O`: the Potency result is “inactive”.
Then `N#CS`, with “inactive”; and `CC1CCC(=O)O1` (stereo not given), with “inactive”.
For the compound `Cc1ccc(OP(=O)(Oc2ccc(C)cc2)Oc2ccc(C)cc2)cc1`, the Potency entry was “inactive”.

The record behind these values is PubChem BioAssay (Tox21).
